Screens deposited in PubChem by National Center for Advancing Translational Sciences (NCATS).
The sample as a whole holds a higher share of hits than the screen did.
Methyltransferases: Primary Screen for Target Class Profiling of Small Molecule Inhibitors of Methyltransferases; calls only at 40 µM; hit rate 3.9% among 25,000; AID 1745853, 2022; purified enzyme, MTase-Glo SAH luminescence; hits give low values; call rule not given here
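Each enzyme was assayed with SAM and its substrate. SAH formation detected by MTase-Glo luminescence; single-point 40 uM screen[…].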
* marks the source's active call; other numbers are inactive results; i = inactive; + = active, no number; ! = not confirmed by another sample. % is set by controls: 0 for no effect and ±100 for the full control effect.

SMILES	Methyltransferases
CC(C)c1cc2n(n1)CC(C)(C(=O)NC1CCCCCC1)N(c1cccc(Cl)c1)C2=O (configuration not stated)	i
CC(=O)NC1CCN(Cc2cn(-c3ccc(C)cc3)nc2-c2cccc(C)c2)C1 (configuration not stated)	i
COCCN(C)C[C@H]1C[C@@H](CO)CN(C(=O)c2ccc(C)c(Cl)c2)C1	i
CC(C)CCn1c(=O)c2ccccc2n2c(=O)n(Cc3cccc(F)c3)nc12	i
COc1ccc(OC)c(NC(=O)c2sc(=S)n3c2[nH]c(=O)c2ccc(Cl)cc23)c1	+
CCOc1ccc(CCNC(=O)CCc2nnc3n(Cc4ccc(Cl)cc4)c(=O)c4ccccc4n23)cc1	i
CC1(C(=O)NC2CCCCCC2)Cn2c(cc3occc32)C(=O)N1c1ccc(Cl)cc1 (configuration not stated)	i
CC1(C(=O)NCc2ccccc2)Cn2c(cc3ccccc32)C(=O)N1Cc1cccs1 (configuration not stated)	i
CCCn1c(=O)c2cc(Cl)ccc2n2c(SCc3ccc(C)cc3)nnc12	i
COC(=O)C1=COC(OC2OC(CO)C(O)C(O)C2O)C2C(COC(=O)/C=C/c3ccc(O)c(O)c3)C(O)C(O)C12 (configuration not stated)	i
COc1cccc(CN2C(=O)c3cc(C(C)(C)C)nn3CC2(C)C(=O)NC2CCCCC2)c1 (configuration not stated)	i
O=C(O)CCc1cccc(O[C@@H]2O[C@H](CO)[C@@H](O)[C@H](O)[C@H]2O)c1O	+
CS(=O)(=O)N(Cc1ccccn1)C1CN(C(=O)Cn2c(=O)oc3ccccc32)C1	i
Cc1ccccc1CN1CC(=O)N(Cc2ccc(F)cc2)c2ccccc2S1(=O)=O	i
COc1cccc(CSc2nnc3n(CC(C)C)c(=O)c4ccccc4n23)c1	i
CN(C)CCCNC(=O)c1ccc(-c2cc(O)c3ncccc3c2)cc1	+
COc1ccccc1CN1C(=O)c2nc3ccccc3n2CC1(C)C(=O)NC1CCC(C)CC1 (configuration not stated)	i
COc1cc(C(=O)NC2CCN(C)CC2)ccc1Nc1ncc2c(n1)N(C1CCCC1)CC(F)(F)C(=O)N2C	+
Cc1ccc(CN2C(=O)c3ccccc3CC2(C)C(=O)NCc2ccccc2)cc1 (configuration not stated)	i
Cc1cc(F)ccc1NC(=O)Cn1nc2nc(Nc3ccc(F)cc3)ccn2c1=O	i
COc1ccc(N(C)c2nc(C)nc3ccccc23)cc1	i
CCc1ccc(CN2C(=O)c3ccc(-c4ccccc4)n3CC2(C)C(=O)NC2CCC(C)CC2)cc1 (configuration not stated)	i
Cc1ccccc1Cn1nc2n(C(C)C)c(=O)c3ccc(C(=O)NC(C)C)cc3n2c1=O	i
CCc1cc2c(cc3n2CC(C(=O)NC2CCCCC2)(c2ccccc2)N(Cc2ccccc2Cl)C3=O)s1 (configuration not stated)	i
COc1cccc(NC(=O)C2(C)CCc3cnc(NCc4ccccc4)nc32)c1 (configuration not stated)	i
SMILES	Methyltransferases
COc1ccccc1CNC(=O)C1(C)Cn2c(cc3ccccc32)C(=O)N1Cc1ccc2c(c1)OCO2 (configuration not stated)	i
COc1c2cc(c(O[C@@H]3O[C@H](CO)[C@@H](O)[C@H](O)[C@H]3O)c1OC)CCCCC(O)CCc1ccc(O)c-2c1 (some centres not stated)	+
Cc1ccc(S(=O)(=O)c2nnn3c2nc(NCc2ccc4c(c2)OCO4)c2ccccc23)cc1C	i
O=C(NCc1ccc2c(c1)OCO2)c1n[nH]nc1Nc1ccc(Cl)cc1	i
Cc1ccc(CSc2nnc3n(Cc4ccccc4)c(=O)c4ccccc4n23)cc1	i
CC1(C(=O)NC2CCCCC2)Cn2nc(-c3ccco3)cc2C(=O)N1Cc1ccc2c(c1)OCO2 (configuration not stated)	i
C/C=C(\C)C(=O)O[C@H]1[C@@H](O[C@]2(COC(=O)CC(C)C)O[C@H](COC(=O)C(C)C)[C@@H](OC(C)=O)[C@@H]2O)O[C@H](COC(C)=O)[C@@H](O)[C@@H]1O	+
CCn1c(=O)n(CC)c2cc(S(=O)(=O)Nc3ccc(F)c(F)c3)ccc21	i
CC(C)OCCCNC(=O)C1c2c(n(C)c3ccccc23)SCC(=O)N1c1ccc(F)cc1 (configuration not stated)	i
C=C1C(OC2OC(CO)C(O)C(O)C2O)CC2C(C)(C)C(O)CCC2(C)C1CC/C(C)=C\COC(=O)CC(=O)O (configuration not stated)	+
CC(C)Cn1c(=O)c2ccccc2n2c(CCC(=O)NCCc3ccccc3)nnc12	i
COc1cccc(NC(=O)CCc2nnc3n(CCc4ccccc4)c(=O)c4ccccc4n23)c1	i
COc1cccc(NS(=O)(=O)c2cc3c(cc2C)n(C)c(=O)n3C)c1	i
COc1ccc(CCNC(=O)CCc2nnc3n(Cc4ccc(Cl)cc4)c(=O)c4ccccc4n23)cc1OC	i
CC(c1ccccc1)N1C(=O)c2ccccc2CC1(C)C(=O)NC1CCCCCC1 (configuration not stated)	i
Cc1ccc(N2C(=O)c3cc4occc4n3CC2(C)C(=O)NC2CCCCC2C)cc1C (configuration not stated)	i
CCC(=C(c1ccc(OCCN2CCCC2)cc1)c1ccc(OCCN2CCCC2)cc1)c1ccccc1	+
C=C[C@H]1[C@H](O[C@@H]2O[C@H](CO)[C@@H](O)[C@H](O)[C@H]2O)OC=C(C(=O)OC)[C@H]1CC(=O)O	i
O=C(O[C@@H]1O[C@H](CO)[C@@H](O)[C@H](O)[C@H]1O)c1ccccc1	i
COc1cc([C@H]2c3cc(O)c(OC)cc3C[C@@H](CO[C@@H]3O[C@H](CO)[C@@H](O)[C@H](O)[C@H]3O)[C@@H]2CO)ccc1O	i
CCCn1c(=O)c2ccc(C(=O)NC(C)CC)cc2n2c(=O)n(CC(=O)N(C)c3ccccc3)nc12 (configuration not stated)	i
OC[C@H]1O[C@@H](O[C@H]2[C@H](O)[C@@H](CO)O[C@@H](OCc3ccccc3)[C@@H]2O[C@@H]2OC[C@](O)(CO)[C@H]2O)[C@H](O)[C@@H](O)[C@@H]1O	i
O=C(Nc1ccccc1F)N1Cc2c(sc3c2CCCC3)-n2cccc2C1c1cccc(F)c1 (configuration not stated)	i
CCN1C(=O)c2ccccc2C1Nc1ccc(OCCN2CCCCC2)cc1 (configuration not stated)	+
CS(=O)(=O)c1ccc(-n2nc(C(F)(F)F)cc2-c2ccc(F)cc2)cc1	i
SMILES	Methyltransferases
CCCn1c(=O)c2cc(F)ccc2n2c(SCC(=O)NCc3ccccc3Cl)nnc12	i
COc1ccc(S(=O)(=O)NCCc2nc(-c3ccc(F)cc3)n[nH]2)cc1OC	i
CCOc1ccc(CN2C(=O)c3cc4occc4n3CC2(C)C(=O)NC2CCCCC2)cc1 (configuration not stated)	i
CC1CC(O)C2(C)C(C(=O)O)=CCCC2C1(C)CCc1ccoc1 (configuration not stated)	+
c1cc(OCCCN2CCCCC2)ccc1CN1CCCCC1	+
COc1cc2c(cc1OC)CN(C(=O)/C=C/c1c(-c3ccccc3)n(C)c3ncccc13)CC2	+
CCCCNC(=O)CCc1nnc2n(Cc3ccc(Cl)cc3)c(=O)c3ccccc3n12	i
COCCNC(=O)CCc1nnc2n(Cc3ccc(Cl)cc3)c(=O)c3ccccc3n12	i
CCC(C)NC(=O)c1ccc2c(=O)n(C)c3nn(Cc4cccc(C)c4)c(=O)n3c2c1 (configuration not stated)	i
CCN1C(=O)c2cc3ccccc3n2CC1(C)C(=O)NCc1ccccc1OC (configuration not stated)	i
